# From PubChem BioAssay (NCATS)
# Records with an inconclusive call do not appear. A number with no mark means an inactive call. Activity calls are given as the source filed them. Calls come from the whole dose curve; as a rule, active = well fitted cell-killing curve with a large enough effect; inconclusive = small, poorly fitted or top-dose-only effect; inactive = flat fitted curve, though single readings scatter.
# Experiment: Cell Viability - LYMP2-011 (AID 969); note: nearly all actives have a fitted effect of over 60% in size;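 for viability change, negative = cytotoxic: 0% = DMSO only and full inhibition = 92 µM tetraoctylammonium bromide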
# Conditions: LYMP2-011 lymphoblastoid cells viability; series mostly up to 92.2 µM; viability change, negative = cytotoxic: at the top concentration
# Source text: NIH Chemical Genomics Center [NCGC]
# NIH Molecular Libraries Screening Centers Network [MLSCN]
# National Institutes of Environmental Health Sciences [NIEHS]
# National Toxicology Program [NTP]
# We have developed a 1536-well cell-based assay for quantitative high throughput screening (qHTS) against a number of cell lines to determine in vitro cytotoxicity of small molecules. This particular assay uses a human lymphoblastoid cell line (LYMP2-011) purchased from Coriell Institute for Medical Research.
# NCGC Assay Protocol Summary:
# The CellTiter-Glo luminescent cell viability assay (Promega) is a homogeneous method to measure the number of viable cells in culture. The end point readout of this assay is based on quantitation of intracellular ATP, an indicator of metabolic activity, using the luciferase reaction. Luciferase catalyzes the oxidation of beetle Luciferin to oxyluciferin and light in the presence of ATP. The luminescent signal is proportional to amount of ATP present.
# Using the CellTiter-Glo luminescent cell viability assay, the amount of cellular ATP was measured in the lymphoblastoid cell line with complete culture medium following compound treatment for 24 hours. The assay was performed in opaque white Kalypsys 1536-well plates. In the screen, tetraoctylammonium bromide was used as positive control. Library compounds were measured for their ability to cause acute toxicity in the cell line, as reflected by a decrease in intracellular ATP levels, in a concentration-dependent manner. […] AC50 values were determined from concentration-response data modeled with the standard Hill equation.
# qHTS protocol for CellTiter Glo lymphoblastoid cellular assay
# [Step] [Parameter] [Value] [Description]
# 1. Reagent; 5 uL; 2500 lymphoblastoid cells/well
# 2. Time; 5 hr; 37 C incubation
# 4. Controls; 23 nL; Tetraoctylammonium bromide 6.4pM to 92 uM
# 5. Time; 24 hr; 37 C incubation
# 6. Reagent; 5 uL; CellTiter Glo reagent
# 7. Time; 30 min; Room Temperature
# 8. Detection; Luminescence; Viewlux plate reader
# Keywords: cell viability, cytotoxicity, lymphoblastoid cell line, luminescence, NTPHTS, NTPHTS_NCGC, NIEHS, DSSTox, MLSMR, MLSCN, NIH Roadmap, qHTS, NCGC
# Potency is the fitted concentration of half-maximal effect.
SMILES,"viability change, negative = cytotoxic [%]",Potency
O=Cc1ccc(CO)o1,5.49,
O=C(O)c1cc(Cl)cc(Cl)c1,3.37,
ClC/C=C/CCl,-20.1,
Cc1cccc2cccnc12,1.85,
COc1ccc(OC)cc1,-0.453,
C/C=C(/C)C#N,0.749,
OC/C(Br)=C(\Br)CO,-7.24,
Nc1ccccc1S(=O)(=O)O,-4.27,
COc1ccccc1[N+](=O)[O-],-6.22,
C[C@@H]1CC2(OC3C[C@@]4(C)C5=CC[C@H]6C(C)(C)C(O[C@@H]7OC[C@@H](O)[C@H](O)[C@H]7O)CC[C@@]67C[C@@]57CC[C@]4(C)C31)OC(O)C1(C)OC21 (stereo not given in full),1.76,
CN(C)CCCCl,-0.272,
C1CCCC1,-5.36,
CC(C)c1ccccc1,-2.08,
ICCc1ccccc1,-9.07,
CC=C(Cl)Cl,-0.565,
C=Cc1ccccc1C=C,3.35,
CCCC=O,-6.92,
C=C(C)C(=O)OCC(C)C,-13.5,
Cc1cscn1,-0.535,
CC(C)CCOC(=O)/C=C/c1ccccc1,-4.99,

SMILES,"viability change, negative = cytotoxic [%]",Potency
COC(=O)CS,2.44,
CCC(C)(C)C(=O)O,-2.58,
Cc1c(N)cccc1[N+](=O)[O-],-4.98,
C(=C/c1ccccc1)/c1ccccc1,-3.23,
O=C(O)c1cccc([N+](=O)[O-])c1,-1.69,
Cc1cc(C)cc([N+](=O)[O-])c1,0.375,
BrC(Br)C(Br)Br,-1.67,
OC(CCl)CCl,-8.56,
CCCCCCCCCCCCOCC1CO1 (stereo not given),-4.14,
O=C(O[C@@H](C(=O)O)[C@@H](OC(=O)c1ccccc1)C(=O)O)c1ccccc1,2.13,
CCN(Cc1ccccc1)c1ccccc1,-7.13,
CCCCC(CC)COCC1CO1 (stereo not given),-9.34,
Cc1cc([N+](=O)[O-])ccc1N,-4.72,
Cc1cc(C(=O)O)ccc1[N+](=O)[O-],6.19,
Nc1nc2ccccc2[nH]1,-7.98,
CCCCN(CCO)CCCC,-4.2,
O=CNc1ccccc1,4.17,
O=P(O)(OCc1ccccc1)OCc1ccccc1,7.39,
CC1=C(/C=C/C(C)=C/C=C/C(C)=C\C=O)C(C)(C)CCC1,,50.1 µM (active)
CCOC(=O)OCC,3.43,
